According to PubChem BioAssay AID1159580 (chemical genetic matrix, 2015):
“And” between values parts separate entries of the source, which are not always exact repeats. Identical values can stand only once. Hit rate of the full screen: of about 5,500 compounds, about 2,000 (36%) were called active. About 18% were inconclusive and are not listed. Rule as the data show it: active = normalized growth mostly below about 0.91 (no sharp cut-off); inconclusive = no clear call, values can overlap the other calls; inactive = mostly above about 0.92. The list shows a part of the results.

Assay: chemical genetic growth profiling, strain panel (AID 1159580);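 also: tested at 20 µM; growth read once vehicle control cultures reached saturation at 30 °C; 1 = growth at the plate median or of vehicle wells; lower values mean less growth of the strain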
Settings: S. cerevisiae deletion strains, growth OD
[1] = locus YAL013W, strain DEP1, hits give low values
[2] = locus YBR229C, strain ROT2, hits give low values
[3] = locus YDL101C, strain DUN1, hits give low values
[4] = locus YDL134C, strain PPH21, hits give low values
[5] = locus YDR150W, strain NUM1, hits give low values
[6] = locus YEL061C, strain CIN8, hits give low values
[7] = locus YHR030C, strain SLT2, hits give low values
[8] = locus YJR043C, strain POL32, hits give low values
[9] = locus YJR075W, strain HOC1, hits give low values
[10] = locus YKL190W, strain CNB1, hits give low values
[11] = locus YLR039C, strain RIC1, hits give low values
[12] = locus YLR262C, strain YPT6, hits give low values
[13] = locus YMR263W, strain SAP30, hits give low values
[14] = locus YNL153C, strain GIM3, hits give low values
[15] = locus YNL322C, strain KRE1, hits give low values

Measured: normalized growth

CNC(C)[C@@H]1CC[C@@H](N)[C@@H](OC2[C@@H](N)C[C@@H](N)[C@H](OC3OC[C@](C)(O)[C@H](NC)[C@H]3O)[C@H]2O)O1 (some centres undefined)
inactive: [1] 1.02 | locus YAL021C, strain ccr4, hits give low values 1.02 | locus YAL026C, strain drs2, hits give low values 0.997 | locus YAL030W, strain snc1, hits give low values 0.998 | locus YBL061C, strain skt5, hits give low values 0.977 | locus YBR009C, strain hhf1, hits give low values 1.01 | locus YBR021W, strain FUR4, hits give low values 1.02 | locus YBR023C, strain chs3, hits give low values 0.988 | locus YBR171W, strain sec66, hits give low values 0.986 | [2] 1.02 | locus YBR231C, strain swc5, hits give low values 0.982 | locus YBR279W, strain paf1, hits give low values 0.991 | locus YCL011C, strain gbp2, hits give low values 1.01 | locus YCL016C, strain dcc1, hits give low values 1 | locus YCL029C, strain bik1, hits give low values 1.01 | locus YCL069W, strain vba3, hits give low values 0.992 | locus YCR088W, strain abp1, hits give low values 0.999 | locus YDL005C, strain med2, hits give low values 0.98 | locus YDL035C, strain GPR1, hits give low values 1.01 | locus YDL040C, strain nat1, hits give low values 0.994 | locus YDL074C, strain BRE1, hits give low values 1.03 | [3] 1.01 | [4] 1 | locus YDL185W, strain tfp1, hits give low values 1.02 | locus YDL192W, strain arf1, hits give low values 1.04 | locus YDR001C, strain nth1, hits give low values 0.988 | locus YDR069C, strain doa4, hits give low values 0.988 | locus YDR101C, strain arx1, hits give low values 0.992 | locus YDR137W, strain rgp1, hits give low values 1.01 | [5] 1.01 | locus YDR159W, strain sac3, hits give low values 0.995 | locus YDR162C, strain NBP2, hits give low values 1.01 | locus YDR195W, strain ref2 0.947 | locus YDR297W, strain sur2, hits give low values 0.983 | locus YDR318W, strain mcm21, hits give low values 1.02 | locus YDR334W, strain swr1, hits give low values 0.98 | locus YDR335W, strain msn5, hits give low values 0.98 | locus YDR388W, hits give low values 1.01 | locus YDR392W, strain spt3, hits give low values 1.03 | locus YDR502C, strain sam2, hits give low values 1.05 | locus YEL003W, strain gim4, hits give low values 0.975 | locus YEL037C, strain rad23, hits give low values 0.995 | locus YEL061C, strain CIN8 (second series), hits give low values 0.982 | [6] 1.02 | locus YER015W, strain faa2, hits give low values 0.993 | locus YER016W, strain bim1, hits give low values 0.979 | locus YER110C, hits give low values 1.02 | locus YER111C, strain swi4, hits give low values 0.976 | locus YER155C, strain BEM2 (second series), hits give low values 0.997 | locus YER155C, strain BEM2, hits give low values 1.01 | locus YER167W, strain BCK2, hits give low values 1.01 | locus YFR010W, strain ubp6, hits give low values 0.98 | locus YGL078C, strain dbp3, hits give low values 1.02 | locus YGL086W, strain mad1, hits give low values 1.01 | locus YGL167C, strain pmr1, hits give low values 0.982 | locus YGL173C, strain kem1, hits give low values 0.974 | locus YGL227W, strain vid30, hits give low values 0.987 | locus YGL240W, strain doc1, hits give low values 0.99 | locus YGL248W, strain PDE1, hits give low values 1.01 | locus YGL253W, strain hxk2, hits give low values 0.987 | locus YGR135W, strain pre9, hits give low values 1.05 | locus YGR229C, strain SMI1, hits give low values 1.01 | locus YGR252W, strain gcn5, hits give low values 1.04 | locus YHR013C, strain ard1, hits give low values 1.02 | locus YHR027C, strain rpn1, hits give low values 1 | [7] 1.02 and 0.984 | locus YHR079C, strain IRE1 (second series), hits give low values 1.02 | locus YHR079C, strain IRE1, hits give low values 1.01 | locus YHR094C, strain hxt1, hits give low values 1.01 | locus YHR129C, strain ARP1, hits give low values 1 | locus YHR142W, strain chs7, hits give low values 0.971 | locus YHR200W, strain rpn10, hits give low values 1.03 | locus YIL066C, strain RNR3, hits give low values 1.01 | locus YIL073C, strain SPO22, hits give low values 1.04 | locus YIL125W, strain kgd1, hits give low values 1.02 | locus YIR030C, strain dcg1, hits give low values 1.03 | locus YJL092W, strain hpr5, hits give low values 0.993 | locus YJL095W, strain BCK1 (second series), hits give low values 0.993 | locus YJL095W, strain BCK1, hits give low values 1.02 and 1 | locus YJL115W, strain asf1, hits give low values 0.982 | locus YJL129C, strain trk1, hits give low values 0.964 | locus YJL134W, strain LCB3, hits give low values 1.02 | locus YJL154C, strain vps35, hits give low values 0.999 | locus YJL164C, strain tpk1, hits give low values 1.01 | locus YJL166W, strain qcr8, hits give low values 0.984 | locus YJL168C, strain set2, hits give low values 1.02 | locus YJL187C, strain SWE1 (second series), hits give low values 1.01 | locus YJL187C, strain SWE1, hits give low values 0.992 | [8] 0.996 | locus YJR066W, strain TOR1, hits give low values 0.999 | [9] 1.03 | locus YKL009W, strain mrt4, hits give low values 1.01 | locus YKL068W, hits give low values 1.01 | locus YKL085W, strain MDH1 (second series), hits give low values 1.02 | locus YKL085W, strain MDH1, hits give low values 1.02 | locus YKL160W, strain elf1, hits give low values 0.977 | [10] 1.02 | locus YKR001C, strain vps1, hits give low values 1.02 | locus YKR026C, strain gcn3, hits give low values 1 | locus YKR091W, strain srl3, hits give low values 0.986 | locus YLL001W, strain dnm1, hits give low values 0.972 | locus YLL026W, hits give low values 0.996 | locus YLL041C, strain sdh2, hits give low values 0.995 | locus YLR027C, strain aat2, hits give low values 0.991 | [11] 1.08 | locus YLR058C, strain SHM2, hits give low values 1.03 | locus YLR102C, strain apc9, hits give low values 1.03 | locus YLR113W, strain HOG1, hits give low values 0.987 | locus YLR221C, strain rsa3, hits give low values 0.99 | locus YLR258W, strain gsy2, hits give low values 1 | locus YLR262C, strain YPT6 (second series), hits give low values 0.977 | [12] 1.05 | locus YLR268W, strain sec22, hits give low values 1.01 | locus YLR320W, strain mms22, hits give low values 1 | locus YLR330W, strain CHS5, hits give low values 1.01 | locus YLR342W, strain FKS1 (second series), hits give low values 0.996 | locus YLR342W, strain FKS1, hits give low values 0.977 | locus YLR357W, strain rsc2, hits give low values 0.991 | locus YLR370C, strain arc18, hits give low values 0.984 | locus YLR371W, strain rom2, hits give low values 1.01 | locus YLR384C, strain iki3, hits give low values 0.992 | locus YLR418C, strain cdc73, hits give low values 1.02 | locus YML016C, strain PPZ1, hits give low values 1.01 | locus YML032C, strain rad52, hits give low values 1.02 | locus YML120C, strain ndi1, hits give low values 0.996 | locus YML124C, strain tub3, hits give low values 1.01 | locus YMR058W, strain fet3, hits give low values 0.994 | locus YMR078C, strain ctf18, hits give low values 1.02 | locus YMR125W, strain sto1, hits give low values 0.979 | locus YMR129W, hits give low values 1 | locus YMR205C, strain PFK2, hits give low values 0.987 | locus YMR223W, strain ubp8, hits give low values 1.04 | locus YMR231W, strain pep5, hits give low values 0.988 | [13] 1.01 | locus YMR307W, strain GAS1, hits give low values 1 | locus YNL067W, strain RPL9B, hits give low values 1.02 | locus YNL071W, strain lat1, hits give low values 0.996 | [14] 1.01 | locus YNL183C, strain NPR1, hits give low values 0.97 | locus YNL209W, strain ssb2, hits give low values 1 | locus YNL233W, strain BNI4, hits give low values 1.01 | locus YNL248C, strain rpa49, hits give low values 1.02 | locus YNL250W, strain rad50, hits give low values 1.05 | locus YNL271C, strain bni1, hits give low values 1.03 | locus YNL298W, strain CLA4, hits give low values 1.02 | locus YNL307C, strain MCK1, hits give low values 1.03 | locus YNL322C, strain KRE1 (second series), hits give low values 0.988 | [15] 1.02 | locus YNR049C, strain mso1, hits give low values 0.986 | locus YNR052C, strain pop2, hits give low values 1.02 | locus YOL006C, strain TOP1, hits give low values 1.06 | locus YOL012C, strain htz1 0.693 | locus YOL147C, strain pex11, hits give low values 1.02 | locus YOR001W, strain rrp6, hits give low values 0.985 | locus YOR061W, strain CKA2, hits give low values 1.01 | locus YOR069W, strain VPS5, hits give low values 1.01 | locus YOR070C, strain gyp1, hits give low values 0.987 | locus YOR080W, strain dia2, hits give low values 0.982 | locus YOR083W, strain WHI5, hits give low values 0.977 | locus YOR106W, strain vam3, hits give low values 0.983 | locus YOR136W, strain idh2, hits give low values 1.02 | locus YOR144C, strain elg1, hits give low values 1.01 | locus YOR184W, strain ser1, hits give low values 1.03 | locus YOR231W, strain MKK1, hits give low values 0.976 | locus YOR265W, strain rbl2, hits give low values 0.987 | locus YOR270C, strain vph1, hits give low values 0.996 | locus YOR290C, strain snf2, hits give low values 1.01 | locus YOR316C, strain cot1, hits give low values 1.02 | locus YPL051W, strain arl3, hits give low values 0.982 | locus YPL078C, strain atp4, hits give low values 0.973 | locus YPL106C, strain sse1, hits give low values 1 | locus YPL240C, strain hsp82, hits give low values 0.99 | locus YPL256C, strain CLN2, hits give low values 0.988 | locus YPR119W, strain clb2, hits give low values 1.03 | locus YPR141C, strain kar3, hits give low values 1.02 | locus YPR163C, strain tif3, hits give low values 1.02 | locus YPR167C, strain met16, hits give low values 1.02 | strain wtn01, hits give low values 1.01

O=[N+]([O-])c1cc(C(F)(F)F)ccc1Sc1ccc(Cl)cc1
active: locus YLR085C, strain ARP6, hits give low values 0.757
inactive: [1] 1 | [2] 1.01 | [3] 1 | [4] 0.98 | [5] 0.957 | [6] 1.01 | locus YGR078C, strain PAC10, hits give low values 1.01 | [7] 0.901 | locus YHR087W, strain rtc3, hits give low values 1.01 | [8] 1 | [9] 1.02 | [10] 1.01 | [11] 0.928 | locus YLR058C, strain SHM2 (second series), hits give low values 1 | [12] 0.967 | locus YML094W, strain GIM5, hits give low values 0.97 | locus YMR219W, strain ESC1, hits give low values 1.01 | [13] 1.01 | [14] 1.02 | locus YNL298W, strain CLA4 (second series), hits give low values 0.995 | [15] 0.996 | locus YNR030W, strain Alg12, hits give low values 0.978 | locus YPL055C, strain LGE1, hits give low values 1.04 | locus YPL241C, strain CIN2, hits give low values 0.967 | locus YPR135W, strain CTF4, hits give low values 0.97
